Source: PubChem BioAssay (NCI)
Several values for one entry are separate records, joined by “and”; a condition that tells them apart may be missing. Equal values may be shown once. Compounds without any hit were thinned out: in the full panel of roughly 83,000, 20% have a hit.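 Method: cells in 96-well plates; compound added at one concentration; 48 h incubation; percent growth measured; values under 10 scored active.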 Activity calls are given as the source filed them.

Assays:
Test in all cases: NCI-60 one-dose screen, 48 h (100 = growth as untreated, 0 = no growth, -100 = all killed)
Settings in all cases: 10 µM unless noted
OVCAR-8 ovarian = system: OVCAR-8 ovarian
OVCAR-5 ovarian = system: OVCAR-5 ovarian
SK-OV-3 ovarian = system: SK-OV-3 ovarian
IGROV1 ovarian = system: IGROV1 ovarian
OVCAR-3 ovarian = system: OVCAR-3 ovarian
HS 578T breast = system: HS 578T breast
NCI/ADR-RES ovarian = system: NCI/ADR-RES ovarian
SR leukemia = system: SR leukemia
RPMI-8226 leukemia = system: RPMI-8226 leukemia
OVCAR-4 ovarian = system: OVCAR-4 ovarian

Measured: growth

Cc1cc(-c2ccc(N=Nc3ccc4c(S(=O)(=O)O)cc(S(=O)(=O)O)c(N)c4c3O)c(C)c2)ccc1N=Nc1ccc2c(S(=O)(=O)O)cc(S(=O)(=O)O)c(N)c2c1O
inactive: OVCAR-8 ovarian 101% | OVCAR-5 ovarian 90.2% | SK-OV-3 ovarian 102% | IGROV1 ovarian 78.5% | OVCAR-3 ovarian 95.5% | HS 578T breast 119% | NCI/ADR-RES ovarian 103%

C#CCOC(=O)Nc1ccccc1
inactive: SR leukemia 111% | RPMI-8226 leukemia 105% | OVCAR-8 ovarian 103% | OVCAR-4 ovarian 93.5% | SK-OV-3 ovarian 109% | IGROV1 ovarian 109% | OVCAR-3 ovarian 115% | HS 578T breast 105% | NCI/ADR-RES ovarian 104%

Oc1ccc(Cc2ccccc2Cl)c(O)c1
inactive: SR leukemia 95.7% | RPMI-8226 leukemia 87.5% | OVCAR-8 ovarian 104% | OVCAR-4 ovarian 93.6% | SK-OV-3 ovarian 104% | IGROV1 ovarian 94.7% | HS 578T breast 94.4% | NCI/ADR-RES ovarian 91.5%

O=C(CO)C(O)C(O)C(O)C(O)CO (configuration not stated)
inactive: SR leukemia 103% and 93.9% | RPMI-8226 leukemia 107% and 100% | OVCAR-8 ovarian 108% and 99.9% | OVCAR-4 ovarian 108% and 116% | SK-OV-3 ovarian 87.8% and 85.7% | IGROV1 ovarian 106% and 109% | OVCAR-3 ovarian 110% and 109% | HS 578T breast 101% and 104% | NCI/ADR-RES ovarian 106% and 107%

CCCCCCCCCCCCCCCc1ccc(N)c(OC2OC(CO)C(O)C(O)C2O)c1 (configuration not stated)
inactive: SR leukemia 40.2% | RPMI-8226 leukemia 28.7% | OVCAR-8 ovarian 87.1% | OVCAR-4 ovarian 85.2% | SK-OV-3 ovarian 149% | OVCAR-3 ovarian 93.6% | HS 578T breast 103% | NCI/ADR-RES ovarian 73%

CC(=O)OCC1OC(OC(C)=O)C(OC(C)=O)C(OC(C)=O)C1OC(C)=O (configuration not stated)
inactive: SR leukemia 98.1% and 93.6% | RPMI-8226 leukemia 100% and 103% | OVCAR-8 ovarian 97.5% and 99.7% | OVCAR-4 ovarian 97% and 104% | SK-OV-3 ovarian 102% and 106% | IGROV1 ovarian 108% and 105% | OVCAR-3 ovarian 110% and 107% | HS 578T breast 132% and 101% | NCI/ADR-RES ovarian 100% and 107%

COc1cc(C(O)C2C(=O)OCC2C2(c3ccc4c(c3)OCO4)SCCCS2)cc(OC)c1OC (configuration not stated)
inactive: RPMI-8226 leukemia 98.9% | OVCAR-8 ovarian 102% | OVCAR-4 ovarian 103% | SK-OV-3 ovarian 105% | IGROV1 ovarian 94.5% | OVCAR-3 ovarian 105% | HS 578T breast 101% | NCI/ADR-RES ovarian 89.4%

COc1ccc2cc1Oc1ccc(cc1)C[C@H]1c3cc(c(OC)cc3CCN1C)Oc1c(OC)c(OC)cc3c1[C@H](C2)N(C)CC3
active: SR leukemia -7.9% | RPMI-8226 leukemia -31.2%
inactive: OVCAR-5 ovarian 72.3% | SK-OV-3 ovarian 110% | OVCAR-3 ovarian 70.4% | HS 578T breast 46% | NCI/ADR-RES ovarian 56.8%

NC1CCC(C(=O)O)CC1 (configuration not stated)
inactive: SR leukemia 111% and 105% | RPMI-8226 leukemia 93.2% and 75.8% | OVCAR-8 ovarian 109% and 113% | OVCAR-4 ovarian 107% and 103% | SK-OV-3 ovarian 101% and 106% | IGROV1 ovarian 115% and 111% | OVCAR-3 ovarian 103% and 107% | HS 578T breast 86.4% and 94.8% | NCI/ADR-RES ovarian 110% and 107%

CC1=C/C(O)CC(=O)Cc2nc(co2)C(=O)N2CCC=C2C(=O)OC(C(C)C)C(C)/C=C\C(=O)NC/C=C\1 (configuration not stated)
inactive: SR leukemia 17.9% | RPMI-8226 leukemia 60.7% | OVCAR-8 ovarian 74% | OVCAR-4 ovarian 78.5% | SK-OV-3 ovarian 119% | OVCAR-3 ovarian 85% | HS 578T breast 63.4% | NCI/ADR-RES ovarian 109%
active: IGROV1 ovarian 3.64%

COc1ccc(Nc2ccc3ccccc3c2)cc1
inactive: RPMI-8226 leukemia 66.5% | OVCAR-5 ovarian 97.4% | OVCAR-4 ovarian 79.5% | SK-OV-3 ovarian 72.6% | OVCAR-3 ovarian 78.7% | HS 578T breast 96.5% | NCI/ADR-RES ovarian 65.7%

O=C(O)/C=C\C(=O)Nc1cccc2ccccc12
inactive: SR leukemia 103% and 70.2% | RPMI-8226 leukemia 81.8% and 95.4% | OVCAR-8 ovarian 102% and 105% | OVCAR-4 ovarian 92.2% and 115% | SK-OV-3 ovarian 92% and 103% | IGROV1 ovarian 74.9% and 129% | OVCAR-3 ovarian 90.1% and 113% | HS 578T breast 105% and 104% | NCI/ADR-RES ovarian 110% and 104%

CC(=O)NCC(=O)c1ccc([N+](=O)[O-])cc1
inactive: SR leukemia 104% | RPMI-8226 leukemia 104% | OVCAR-8 ovarian 103% | OVCAR-4 ovarian 113% | SK-OV-3 ovarian 108% | IGROV1 ovarian 107% | OVCAR-3 ovarian 105% | HS 578T breast 106% | NCI/ADR-RES ovarian 104%

OC1COC(OCc2ccccc2)C(O)C1O (configuration not stated)
inactive: RPMI-8226 leukemia 103% | OVCAR-4 ovarian 88.5% | SK-OV-3 ovarian 98.9% | IGROV1 ovarian 92.4% | OVCAR-3 ovarian 106% | NCI/ADR-RES ovarian 103%

CC1(C)COC(=S)N1
inactive: SR leukemia 93.8% | OVCAR-8 ovarian 103% | OVCAR-4 ovarian 102% | SK-OV-3 ovarian 109% | IGROV1 ovarian 95.8% | OVCAR-3 ovarian 110% | HS 578T breast 106% | NCI/ADR-RES ovarian 106%
